Molecules are shown by their SMILES. Compounds without any hit were thinned out: in the full panel of roughly 83,000, 20% have a hit.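 Step 1: grow cells in 96-well plates. Step 2: add test compound at a single concentration. Step 3: incubate 48 h. Step 4: record percent growth.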 A number with no mark means an inactive call. Active and inactive are the calls of the source. How the source made its calls: active means growth percent below 10; inactive means the rest.

Test in all cases: NCI-60 one-dose screen, 48 h (100 = growth as untreated, 0 = no growth, -100 = all killed)
In one assay the test system is NCI-H23 lung. Particulars: 10 µM.
The test system of a further assay is HOP-92 NSCLC. Particulars: 10 µM.
In the next assay the test system is NCI-H522 lung. The conditions noted are these: 10 µM.
The next assay concerns K-562 leukemia. Particulars: 10 µM.
The subject of a further assay is RXF 393 renal. Particulars: 10 µM.
For the next assay, the system named is UO-31 renal. The conditions noted are these: 10 µM.
For the next assay, the system named is CCRF-CEM leukemia. Particulars: 10 µM.
Another assay deals with MOLT-4 leukemia. Particulars: 10 µM.
For a further assay, the system named is SR leukemia. The conditions noted are these: 10 µM.
Another assay deals with NCI/ADR-RES ovarian. The conditions noted are these: 10 µM.
The next assay concerns T-47D breast. The conditions noted are these: 10 µM.
Another assay has as its system KM12 colon. Particulars: 10 µM.
The subject of a further assay is COLO 205 colon. The conditions noted are these: 10 µM.
A further assay has as its system MDA-MB-231 breast. Particulars: 10 µM.
A further assay relates to LOX IMVI melanoma. Particulars: 10 µM.
Another assay relates to HS 578T breast. Particulars: 10 µM.
A further assay deals with SW-620 colon. The conditions noted are these: 10 µM.
A further assay deals with MDA-MB-468 breast. The conditions noted are these: 10 µM unless noted.
In a further assay the test system is MCF7 breast. Particulars: 10 µM.
The next assay relates to OVCAR-5 ovarian. The conditions noted are these: 10 µM.

As for `O=C(/C=C/c1ccc(Cl)cc1)c1nc2ccccc2n1Cc1ccc(F)cc1`, the growth in the assay on NCI-H23 lung is 33.4%; in the assay on HOP-92 NSCLC, 16.7%; in the assay on NCI-H522 lung it was 34.9%; in the assay on K-562 leukemia it was 5.25% (active); in the assay on RXF 393 renal, 19%; in the assay on UO-31 renal it was 31.4%. The growth in the assay with CCRF-CEM leukemia is -13.1% (active); with MOLT-4 leukemia, -0.463% (active); in the assay on SR leukemia, -8.72% (active); in the assay on NCI/ADR-RES ovarian, 7.75% (active); with T-47D breast, 7.93% (active); in the assay with KM12 colon, 24.9%.
Regarding `CC[C@]12C=CCN3CC[C@@]4(c5ccc(OC)cc5N(C)[C@H]4[C@@](O)(C(=O)OC)[C@@H]1OC(=O)CCC[P+](c1ccc(F)cc1)(c1ccc(F)cc1)c1ccc(F)cc1)[C@@H]32`, the growth was 35.5% with NCI-H23 lung; -6.2% (active) in the assay with HOP-92 NSCLC; -19% (active) in the assay on COLO 205 colon; 21.6% in the assay on K-562 leukemia; 22% in the assay on MDA-MB-231 breast; -10.4% (active) in the assay with RXF 393 renal. For the same compound, the growth with LOX IMVI melanoma was 31%; with UO-31 renal, 81.5%; in the assay on CCRF-CEM leukemia it was 20%; with MOLT-4 leukemia, 37.1%; with SR leukemia, 42.6%; in the assay on HS 578T breast, 19.1%. In addition, the growth was 104% in the assay with NCI/ADR-RES ovarian, 45.3% in the assay with SW-620 colon, 21.3% in the assay with KM12 colon and -74.6% (active) with MDA-MB-468 breast.
Take `O=C([Se]C1C=CCCC1)c1ccc(C(=O)[Se]C2C=CCCC2)s1` (centres undefined): the growth is -74% (active) in the assay with NCI-H23 lung; -39.7% (active) in the assay with HOP-92 NSCLC; -92.8% (active) in the assay on NCI-H522 lung; 6.15% (active) with K-562 leukemia; -92% (active) in the assay with RXF 393 renal; -100% (active) in the assay on UO-31 renal. In addition, the growth was -36.7% (active) with CCRF-CEM leukemia; 0.117% (active) in the assay on MOLT-4 leukemia; -33% (active) with SR leukemia; -81.4% (active) in the assay on NCI/ADR-RES ovarian; -37.1% (active) in the assay with MCF7 breast; -64.9% (active) with KM12 colon. Further, the growth in the assay on MDA-MB-468 breast is -95.7% (active).
As for `CC(C)N=C([Se])NC(=O)c1cccs1`, the growth in the assay on NCI-H23 lung is -33.4% (active); with HOP-92 NSCLC it was 88.3%; with NCI-H522 lung, 41.1%; in the assay with COLO 205 colon, 84.7%; with K-562 leukemia, 71%; in the assay with RXF 393 renal, 21.6%. The growth in the assay on UO-31 renal is 12.4%; in the assay on CCRF-CEM leukemia, 29.7%; in the assay with MOLT-4 leukemia, 15.4%; in the assay on SR leukemia, 2.39% (active); with NCI/ADR-RES ovarian it was -27% (active); in the assay with T-47D breast, 79.4%. The values for the growth with MCF7 breast, in the assay on KM12 colon and with MDA-MB-468 breast were 1.79% (active), 16.7% and 64.4%, respectively.
Consider `CC1=C(C=O)C2=C(C)C3(CC3)[C@@](C)(O)C(=O)C2=C1`, for which the growth is 10.3% in the assay on NCI-H23 lung; 18.5% with HOP-92 NSCLC; -76.5% (active) in the assay on NCI-H522 lung; -43.4% (active) with MDA-MB-231 breast; -68.8% (active) in the assay with RXF 393 renal; -76.1% (active) with LOX IMVI melanoma. In addition, the growth in the assay on UO-31 renal was 11.2%; with CCRF-CEM leukemia, 18%; in the assay with HS 578T breast it was 36.3%; in the assay on NCI/ADR-RES ovarian, 16%; with SW-620 colon, -15.8% (active); in the assay on MCF7 breast, 14%. Also, the figures for the growth with KM12 colon and in the assay with MDA-MB-468 breast were 16.3% and -33.8% (active), respectively.
On to `COc1cc2cc(C(=O)N3C[C@@H](CCl)c4c3cc(OC(=O)N3CCN(C(=O)CCC(=O)N5CCN(C)CC5)[C@@H]5CSSC[C@@H]53)c3ccccc43)[nH]c2c(OC)c1OC`, for which the growth with NCI-H23 lung is -93% (active); in the assay on HOP-92 NSCLC it was 19.3%; with NCI-H522 lung, -82.7% (active); in the assay on COLO 205 colon, -65.6% (active); in the assay on K-562 leukemia, -17.8% (active); in the assay with MDA-MB-231 breast, -94.2% (active). Moreover, the growth in the assay with RXF 393 renal was -91.2% (active); in the assay with LOX IMVI melanoma it was -100% (active); with UO-31 renal, -65.2% (active); with CCRF-CEM leukemia, 25.2%; with MOLT-4 leukemia, 0.371% (active); with SR leukemia, -12.9% (active). The growth is -15.6% (active) in the assay on HS 578T breast; -56.6% (active) in the assay on NCI/ADR-RES ovarian; 1.49% (active) in the assay on T-47D breast; -23.4% (active) in the assay on SW-620 colon; -74.6% (active) with KM12 colon; -91.5% (active) in the assay on MDA-MB-468 breast.
As for `CC[C@@]12CC(C(=O)OC)=C3Nc4cc5c(cc4[C@@]34CCN(C[C@H]3O[C@H]31)[C@@H]24)[C@@H]1[C@H](O5)[C@@H](O)[C@@]2(CC)CC(C(=O)OC)=C3Nc4cc(OC)ccc4[C@@]34CCN1[C@@H]24`, the growth in the assay on NCI-H23 lung is 1.41% (active); with HOP-92 NSCLC it was 21.2%; in the assay with COLO 205 colon it was -59.1% (active); in the assay on K-562 leukemia it was 2.66% (active); in the assay with MDA-MB-231 breast, 18%; in the assay with RXF 393 renal it was -37.8% (active). In addition, the growth was -64.9% (active) in the assay on LOX IMVI melanoma; 10.1% in the assay with UO-31 renal; 15% in the assay on CCRF-CEM leukemia; -4.22% (active) in the assay on MOLT-4 leukemia; -16.2% (active) in the assay with SR leukemia; -6.21% (active) in the assay with HS 578T breast. Besides, the results for the growth in the assay on SW-620 colon, in the assay on KM12 colon and in the assay with MDA-MB-468 breast were 16.3%, 10.2% and -56.3% (active), respectively.
As to `C[C@H]1[C@H](OC(=O)CCC(=O)N(CCCc2cn(-c3ccc([N+](=O)[O-])cc3)nn2)CCNc2ccnc3cc(Cl)ccc23)O[C@@H]2OC3(C)CC[C@H]4[C@H](C)CC[C@@H]1[C@@]24OO3`, the growth in the assay on NCI-H23 lung was 43.4%; in the assay with HOP-92 NSCLC, 24.9%; in the assay with COLO 205 colon, 20.1%; in the assay with K-562 leukemia it was 8.36% (active); in the assay with MDA-MB-231 breast it was 50.2%; in the assay with RXF 393 renal, 26.1%. For the same compound, the growth with LOX IMVI melanoma was 21.7%; with UO-31 renal, 18.3%; in the assay on CCRF-CEM leukemia it was 26.3%; in the assay on MOLT-4 leukemia, 2.71% (active); with SR leukemia, -15.2% (active); in the assay with OVCAR-5 ovarian it was 54.3%. The growth was 52.8% in the assay with HS 578T breast; 30.6% in the assay on NCI/ADR-RES ovarian; 37.1% in the assay with T-47D breast; 38% in the assay on SW-620 colon; 10.4% in the assay on MCF7 breast; 33.6% in the assay on KM12 colon. Further, the growth with MDA-MB-468 breast is 31.2%.
As for `C[C@H]1[C@@H](CC(=O)N[C@@H](Cc2coc3ccccc23)B(O)O)O[C@@H]2OC3(C)CC[C@H]4[C@H](C)CC[C@@H]1[C@@]24OO3`, the growth is -65.9% (active) with NCI-H23 lung; -68.6% (active) with HOP-92 NSCLC; -74.5% (active) in the assay with NCI-H522 lung; -49.2% (active) with COLO 205 colon; 4.86% (active) in the assay with K-562 leukemia; -92% (active) with MDA-MB-231 breast. In addition, the growth in the assay with RXF 393 renal is -88.4% (active); with LOX IMVI melanoma, -92.3% (active); in the assay on UO-31 renal, 18.3%; in the assay on CCRF-CEM leukemia it was -10.3% (active); in the assay with MOLT-4 leukemia it was 8.41% (active); with SR leukemia it was 17.4%. Moreover, the growth in the assay with OVCAR-5 ovarian is -57.1% (active); with HS 578T breast, -4.2% (active); in the assay with SW-620 colon, 2.66% (active); in the assay with KM12 colon it was -20.4% (active); in the assay on MDA-MB-468 breast, -60.6% (active).
